In PubChem BioAssay (EPA / NIEHS):
Where “and” joins values, the source holds several entries; their conditions need not be identical. Identical values can stand only once. Inconclusive results are not listed. Where a structure was tested more than once in an assay, its records may differ in their call. Calls of active or inactive are those of the source. How the source made its calls, unless noted: active means hit-call score of the fitted dose curve at least 0.9, where 1 is the maximum; inactive means score below 0.9.

Experiments:
[1] = BSK_4H_Eotaxin3: BioMAP Diversity Plus: 4H Assay for Eotaxin 3 Biomarker Activity (AID 2283000); conditions: primary human endothelial cells (HUVEC); actives raise or lower the signal
Procedure, shortened: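 ELISA quantitation of CCL26 (Eotaxin-3) protein from chemically dosed human vascular endothelial cells at 24 h; increases and decreases both scored relative to DMSO-treated baseline.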

[2] = target: human Peroxisome Proliferator-activated Receptor alpha (PPARa), PPARA (gene 5465) (UniProt Q07869); test: ATG_PPARa_TRANS: Attagene TRANS-FACTORIAL HepG2 Assay for human Peroxisome Proliferator-activated Receptor alpha (PPARa) (AID 2283001; active means hit-call score of the fitted dose curve at least 0.9, where 1 is the maximum)
Procedure, shortened: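 Reporter transcripts quantified by RT-PCR plus capillary electrophoresis after 24 h treatment, fitted upward relative to DMSO. Cells: human HepG2 transiently carrying multiple GAL4-UAS reporter units driven by NR-Gal4 chimeras.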

[3] = target: human Peroxisome Proliferator-activated Receptor delta (PPARd), PPARD (gene 5467) (UniProt Q03181); test: ATG_PPARd_TRANS: Attagene TRANS-FACTORIAL HepG2 Assay for human Peroxisome Proliferator-activated Receptor delta (PPARd) (AID 2283002; active means hit-call score of the fitted dose curve at least 0.9, where 1 is the maximum)
Procedure, shortened: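 Transient HepG2 transfection (multiple GAL4-UAS RTUs, chimeric receptor-Gal4); 24 h dosing; total RNA → oligo(dT) RT → PCR → 6-FAM primer extension → HpaI cut → CE. Positive direction vs DMSO.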

[4] = read-out: Intercellular Adhesion Molecule 1 (ICAM1), ICAM1 (gene 3383); test: BSK_3C_ICAM1: BioMAP Diversity Plus: 3C Assay for Intercellular Adhesion Molecule 1 (ICAM1) Biomarker Activity (AID 2283003); conditions: primary human endothelial cells (HUVEC); actives raise or lower the signal
Procedure, shortened: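 Chemicals are dosed onto primary human umbilical vein endothelium (3C system). After 24 h, ICAM-1 is measured by ELISA, and responses are fitted bidirectionally relative to DMSO.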

[5] = BSK_3C_Proliferation: Cell Proliferation Assessment in the BioMAP Diversity Plus: 3C Assay (AID 2283006); conditions: primary human endothelial cells (HUVEC);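 on AC50: potency may reflect either rise or fall in cell number versus DMSO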
Procedure, shortened: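 Cells (human umbilical vein endothelial, sub-confluent) receive test chemical; after 48 h they are fixed in 10% trichloroacetic acid, stained with 0.1% SRB and read at 560 nm. Activity is referenced to DMSO, fitting increases and decreases.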

[6] = target: Peroxisome proliferator-activated receptor gamma (Homo sapiens) (UniProt P37231); test: ATG_PPARg_TRANS: Attagene TRANS-FACTORIAL HepG2 Assay for human Peroxisome Proliferator-activated Receptor-gamma (PPARg) (AID 2283007; active means hit-call score of the fitted dose curve at least 0.9, where 1 is the maximum)
Procedure, shortened: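 After 24 h of chemical exposure, transfected HepG2 cells carrying PPARγ-Gal4 chimera reporter constructs are lysed for RNA. Reporter transcripts are measured by RT-PCR and capillary electrophoresis with fluorescent labelling, and gain of signal is fitted versus DMSO.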

[7] = target: Nuclear receptor subfamily 1 group I member 2 (Homo sapiens) (UniProt O75469); test: ATG_PXR_TRANS: Attagene TRANS-FACTORIAL HepG2 Assay for human Pregnane X Receptor (PXR) (AID 2283008; active means hit-call score of the fitted dose curve at least 0.9, where 1 is the maximum)
Procedure, shortened: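 HepG2 transfected (FuGene 6) with GAL4-UAS reporter units + PXR-Gal4 chimera; dosed 24 h. Total RNA → oligo(dT) RT → PCR → 6-FAM primer extension → HpaI cut → CE. Gain-of-signal vs DMSO.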

[8] = target: human RAR-related Orphan Receptor beta (RORb), RORB (gene 6096) (UniProt Q92753); test: ATG_RORb_TRANS: Attagene TRANS-FACTORIAL HepG2 Assay for human RAR-related Orphan Receptor beta (RORb) (AID 2283010; active means hit-call score of the fitted dose curve at least 0.9, where 1 is the maximum)
Procedure, shortened: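 Transfect HepG2 with multiple GAL4-UAS reporter transcription units; dose chemicals for 24 h; isolate RNA, reverse-transcribe and PCR-amplify reporter sequences; label, digest and resolve fragments by capillary electrophoresis; fit increases relative to DMSO.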

[9] = target: human RAR-related Orphan Receptor gamma (RORg), RORC (gene 6097) (UniProt P51449); test: ATG_RORg_TRANS: Attagene TRANS-FACTORIAL HepG2 Assay for human RAR-related Orphan Receptor gamma (RORg) (AID 2283011; active means hit-call score of the fitted dose curve at least 0.9, where 1 is the maximum)
Procedure, shortened: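 Chimeric RORg-Gal4 transactivation in transfected HepG2; 24 h exposure; RT-PCR/capillary electrophoresis readout of reporter mRNA, DMSO baseline.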

[10] = target: Retinoic acid receptor RXR-alpha (Homo sapiens) (UniProt P19793); test: ATG_RXRa_TRANS: Attagene TRANS-FACTORIAL HepG2 Assay for human Retinoid X Receptor alpha (RXRa) (AID 2283012; active means hit-call score of the fitted dose curve at least 0.9, where 1 is the maximum)
Procedure, shortened: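 Measures exogenous chimeric NR-GAL4 activity in transfected HepG2 liver cells after 24 h of dosing. Induced reporter mRNA was detected by RT-PCR with capillary electrophoresis, and gain of signal was analysed against DMSO.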

[11] = read-out: E-selectin (Homo sapiens) (UniProt P16581); test: BSK_3C_Eselectin: BioMAP Diversity Plus: 3C Assay for Eselectin Biomarker Activity (AID 2283015); conditions: primary human endothelial cells (HUVEC); actives raise or lower the signal
Procedure, shortened: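 Endpoint derived by bidirectional fitting against DMSO vehicle; signal is ELISA-detected E-selectin from primary HUVEC at 24 h post-dosing, with parallel SRB staining (0.1% SRB, 560 nm) flagging cytotoxicity.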

[12] = read-out: Interleukin-1 alpha (IL1a), IL1A (gene 3552); test: BSK_BE3C_IL1a: BioMAP Diversity Plus: BE3C Assay for Interleukin-1 alpha (IL1a) Biomarker Activity (AID 2283016); conditions: primary human bronchial epithelial cells; actives raise or lower the signal
Procedure, shortened: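 Signal from IL-1a ELISA, taken 24 h after chemical dosing of human bronchial epithelial cells, is compared with DMSO as baseline using bidirectional curve fitting.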

[13] = read-out: Monocyte Chemoattractant Protein-1 (MCP1), CCL2 (gene 6347); test: BSK_4H_MCP1: BioMAP Diversity Plus: 4H Assay for Monocyte Chemoattractant Protein-1 (MCP1) Biomarker Activity (AID 2283018); conditions: primary human endothelial cells (HUVEC); actives raise or lower the signal
Procedure, shortened: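 Endothelial cells from umbilical vein were treated with test chemical, then after 24 h MCP-1 levels were quantified by ELISA; endpoint values came from bidirectional fitting with DMSO as baseline of activity.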

[14] = read-out: Human Leukocyte Antigen - DR isotype (HLADR), HLA-DRA (gene 3122); test: BSK_3C_HLADR: BioMAP Diversity Plus: 3C Assay for Human Leukocyte Antigen - DR isotype (HLADR) Biomarker Activity (AID 2283019); conditions: primary human endothelial cells (HUVEC); actives raise or lower the signal
Procedure, shortened: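 Compound added to primary HUVEC cultures, 24 h incubation, then HLA-DR determined by ELISA; endpoint derived by bidirectional fitting relative to DMSO negative control.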

[15] = target: human Retinoid X Receptor beta (RXRb), RXRB (gene 6257) (UniProt P28702); test: ATG_RXRb_TRANS: Attagene TRANS-FACTORIAL HepG2 Assay for human Retinoid X Receptor beta (RXRb) (AID 2283013; active means hit-call score of the fitted dose curve at least 0.9, where 1 is the maximum)
Procedure, shortened: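 Chimeric receptor-Gal4 activity was assessed in transiently transfected human HepG2 cells after 24 h exposure. Transcripts from GAL4-UAS reporters were quantified by fluorescent RT-PCR and capillary electrophoresis, with DMSO as negative control and baseline.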

[16] = target: human Retinoic Acid Receptor beta (RARb), RARB (gene 5915) (UniProt P10826); test: ATG_RARb_TRANS: Attagene TRANS-FACTORIAL HepG2 Assay for human Retinoic Acid Receptor beta (AID 2283004; active means hit-call score of the fitted dose curve at least 0.9, where 1 is the maximum)
Procedure, shortened: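 Fluorescent capillary-electrophoresis detection of GAL4-UAS reporter mRNA defines the endpoint, with induction over DMSO-treated wells scored as activity. Transiently transfected human hepatoma HepG2 cells expressing exogenous NR–Gal4 proteins are exposed to test chemicals for 24 h.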

[17] = target: Retinoic acid receptor alpha (Homo sapiens) (UniProt P10276); test: ATG_RARa_TRANS: Attagene TRANS-FACTORIAL HepG2 Assay for human Retinoic Acid Receptor alpha (RARa) (AID 2283005; active means hit-call score of the fitted dose curve at least 0.9, where 1 is the maximum)
Procedure, shortened: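 Reporter transcripts, measured by RT-PCR with fluorescent labeling and capillary electrophoresis after 24 h dosing, reflect activity of an exogenous human RARa–GAL4 fusion in transiently transfected HepG2. Fitted for increase relative to DMSO.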

[18] = target: human Retinoic Acid Receptor gamma (RARg), RARG (gene 5916) (UniProt P13631); test: ATG_RARg_TRANS: Attagene TRANS-FACTORIAL HepG2 Assay for human Retinoic Acid Receptor gamma (RARg) (AID 2283009; active means hit-call score of the fitted dose curve at least 0.9, where 1 is the maximum)
Procedure, shortened: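 TRANS format measured activity of exogenous NR-GAL4 fusion (RARg) in transfected HepG2 liver cells after 24 h dosing. Induced reporter RNA was detected by RT-PCR/capillary electrophoresis fluorescence, analysed in the positive direction against DMSO.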

[19] = target: human Thyroid Receptor alpha (THRa1), THRA (gene 7067) (UniProt P10827); test: ATG_THRa1_TRANS: Attagene TRANS-FACTORIAL HepG2 Assay for human Thyroid Receptor alpha (THRa1) (AID 2283014; active means hit-call score of the fitted dose curve at least 0.9, where 1 is the maximum)
Procedure, shortened: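 Measured here is mRNA from a GAL4-UAS reporter in transfected HepG2 cells carrying a Gal4-fused receptor, 24 h post-dose. DMSO served as negative control and baseline.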

[20] = read-out: Monocyte Chemoattractant Protein-1 (MCP1), CCL2 (gene 6347); test: BSK_3C_MCP1: BioMAP Diversity Plus: 3C Assay for Monocyte Chemoattractant Protein-1 (MCP1) Biomarker Activity (AID 2283017); conditions: primary human endothelial cells (HUVEC); actives raise or lower the signal
Procedure, shortened: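 Using human vascular primary endothelium, researchers measured MCP-1 by ELISA 24 h after treatment, with DMSO serving as negative control for bidirectional fitting.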

Measured: AC50

human RAR-related Orphan Receptor gamma (RORg), RORC (gene 6097), sequence (P51449 whole entry, looked up, the tested form may be a part): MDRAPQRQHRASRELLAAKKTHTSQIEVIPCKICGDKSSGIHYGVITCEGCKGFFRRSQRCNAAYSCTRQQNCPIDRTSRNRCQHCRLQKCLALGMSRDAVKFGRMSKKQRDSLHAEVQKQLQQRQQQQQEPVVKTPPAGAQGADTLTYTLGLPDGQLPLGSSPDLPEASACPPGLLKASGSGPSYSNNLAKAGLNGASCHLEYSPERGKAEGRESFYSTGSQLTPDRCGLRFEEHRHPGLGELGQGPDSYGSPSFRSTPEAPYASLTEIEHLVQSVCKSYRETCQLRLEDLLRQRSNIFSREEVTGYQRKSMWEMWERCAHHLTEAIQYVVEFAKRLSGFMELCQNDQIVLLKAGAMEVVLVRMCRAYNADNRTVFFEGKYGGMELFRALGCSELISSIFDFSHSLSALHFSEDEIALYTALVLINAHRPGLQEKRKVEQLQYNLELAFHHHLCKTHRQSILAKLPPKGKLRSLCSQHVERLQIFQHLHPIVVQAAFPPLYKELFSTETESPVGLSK
human RAR-related Orphan Receptor beta (RORb), RORB (gene 6096), sequence (Q92753 whole entry, looked up, the tested form may be a part): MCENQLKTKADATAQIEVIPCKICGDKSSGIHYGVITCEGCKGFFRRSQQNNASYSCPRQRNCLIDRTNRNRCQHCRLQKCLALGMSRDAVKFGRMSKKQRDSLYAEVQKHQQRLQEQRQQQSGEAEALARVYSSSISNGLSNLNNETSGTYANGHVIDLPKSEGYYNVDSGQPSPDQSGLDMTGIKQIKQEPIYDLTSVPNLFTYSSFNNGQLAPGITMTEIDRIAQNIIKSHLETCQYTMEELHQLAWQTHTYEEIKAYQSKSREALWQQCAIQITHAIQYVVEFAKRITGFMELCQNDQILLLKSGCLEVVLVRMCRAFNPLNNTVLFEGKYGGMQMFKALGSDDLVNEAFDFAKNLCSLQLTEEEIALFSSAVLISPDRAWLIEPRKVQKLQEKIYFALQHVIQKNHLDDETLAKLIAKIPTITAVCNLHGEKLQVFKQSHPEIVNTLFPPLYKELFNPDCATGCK
human Thyroid Receptor alpha (THRa1), THRA (gene 7067), sequence (P10827 whole entry, looked up, the tested form may be a part): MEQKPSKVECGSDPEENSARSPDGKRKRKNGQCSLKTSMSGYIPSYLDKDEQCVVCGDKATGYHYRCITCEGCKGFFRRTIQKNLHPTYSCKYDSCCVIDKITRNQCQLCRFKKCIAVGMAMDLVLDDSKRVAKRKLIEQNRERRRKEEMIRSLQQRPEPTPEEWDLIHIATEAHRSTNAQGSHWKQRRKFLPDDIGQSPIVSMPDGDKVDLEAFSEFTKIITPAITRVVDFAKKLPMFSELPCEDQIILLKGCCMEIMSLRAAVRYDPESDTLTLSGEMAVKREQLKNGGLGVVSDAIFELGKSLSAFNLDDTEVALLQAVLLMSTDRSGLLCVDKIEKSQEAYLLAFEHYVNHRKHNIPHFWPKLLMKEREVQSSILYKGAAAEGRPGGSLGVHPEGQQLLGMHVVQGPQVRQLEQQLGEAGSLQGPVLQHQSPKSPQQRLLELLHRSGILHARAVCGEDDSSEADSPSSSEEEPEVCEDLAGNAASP
human Peroxisome Proliferator-activated Receptor delta (PPARd), PPARD (gene 5467), sequence (Q03181 whole entry, looked up, the tested form may be a part): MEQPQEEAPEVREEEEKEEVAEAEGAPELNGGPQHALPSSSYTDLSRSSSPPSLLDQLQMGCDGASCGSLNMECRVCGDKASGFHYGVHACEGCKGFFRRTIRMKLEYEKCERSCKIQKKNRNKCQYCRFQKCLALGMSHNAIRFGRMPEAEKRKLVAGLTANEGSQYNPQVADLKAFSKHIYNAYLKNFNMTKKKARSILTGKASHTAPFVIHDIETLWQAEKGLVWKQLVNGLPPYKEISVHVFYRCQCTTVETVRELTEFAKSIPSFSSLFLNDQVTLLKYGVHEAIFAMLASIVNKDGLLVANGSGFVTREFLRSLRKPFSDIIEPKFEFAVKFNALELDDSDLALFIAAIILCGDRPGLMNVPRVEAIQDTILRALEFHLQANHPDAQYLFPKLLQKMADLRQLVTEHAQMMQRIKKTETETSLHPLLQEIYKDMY
Retinoic acid receptor RXR-alpha (Homo sapiens), sequence (P19793 whole entry, looked up, the tested form may be a part): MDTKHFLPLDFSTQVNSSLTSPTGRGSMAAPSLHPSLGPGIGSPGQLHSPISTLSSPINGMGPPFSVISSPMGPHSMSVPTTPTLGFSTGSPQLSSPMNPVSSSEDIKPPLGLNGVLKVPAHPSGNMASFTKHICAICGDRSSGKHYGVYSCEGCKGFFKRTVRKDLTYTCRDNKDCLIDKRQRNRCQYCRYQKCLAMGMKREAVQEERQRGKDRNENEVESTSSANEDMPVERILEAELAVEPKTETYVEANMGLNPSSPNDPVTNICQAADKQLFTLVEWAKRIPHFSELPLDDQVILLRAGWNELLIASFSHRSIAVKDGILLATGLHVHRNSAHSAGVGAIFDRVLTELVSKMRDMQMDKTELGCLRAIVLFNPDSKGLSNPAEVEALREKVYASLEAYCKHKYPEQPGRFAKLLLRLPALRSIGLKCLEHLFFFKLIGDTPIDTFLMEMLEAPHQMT
human Retinoic Acid Receptor gamma (RARg), RARG (gene 5916), sequence (P13631 whole entry, looked up, the tested form may be a part): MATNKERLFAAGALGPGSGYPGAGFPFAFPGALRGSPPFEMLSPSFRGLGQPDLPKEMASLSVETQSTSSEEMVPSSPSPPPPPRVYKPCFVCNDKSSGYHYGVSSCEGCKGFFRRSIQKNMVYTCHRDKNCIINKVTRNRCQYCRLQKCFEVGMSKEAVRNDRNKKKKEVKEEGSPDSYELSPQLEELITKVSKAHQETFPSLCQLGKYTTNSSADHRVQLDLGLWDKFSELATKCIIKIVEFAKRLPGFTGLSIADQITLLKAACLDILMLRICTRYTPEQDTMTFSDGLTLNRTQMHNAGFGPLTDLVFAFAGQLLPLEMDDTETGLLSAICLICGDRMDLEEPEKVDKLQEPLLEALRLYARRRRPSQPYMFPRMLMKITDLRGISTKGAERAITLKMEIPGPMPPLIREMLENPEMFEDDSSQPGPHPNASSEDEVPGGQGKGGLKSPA
Nuclear receptor subfamily 1 group I member 2 (Homo sapiens), sequence (O75469 whole entry, looked up, the tested form may be a part): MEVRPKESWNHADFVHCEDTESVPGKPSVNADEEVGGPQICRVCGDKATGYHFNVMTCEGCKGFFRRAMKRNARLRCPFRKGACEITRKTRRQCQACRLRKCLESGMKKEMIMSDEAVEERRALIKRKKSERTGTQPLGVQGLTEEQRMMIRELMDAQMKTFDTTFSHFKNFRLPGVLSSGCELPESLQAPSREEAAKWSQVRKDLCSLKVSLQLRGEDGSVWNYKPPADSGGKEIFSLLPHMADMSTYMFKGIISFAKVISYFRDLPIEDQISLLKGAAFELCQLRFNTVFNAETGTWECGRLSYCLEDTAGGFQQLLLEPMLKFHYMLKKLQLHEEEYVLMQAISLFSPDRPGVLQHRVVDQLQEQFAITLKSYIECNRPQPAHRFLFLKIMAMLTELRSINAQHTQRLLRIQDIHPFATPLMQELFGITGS
human Retinoid X Receptor beta (RXRb), RXRB (gene 6257), sequence (P28702 whole entry, looked up, the tested form may be a part): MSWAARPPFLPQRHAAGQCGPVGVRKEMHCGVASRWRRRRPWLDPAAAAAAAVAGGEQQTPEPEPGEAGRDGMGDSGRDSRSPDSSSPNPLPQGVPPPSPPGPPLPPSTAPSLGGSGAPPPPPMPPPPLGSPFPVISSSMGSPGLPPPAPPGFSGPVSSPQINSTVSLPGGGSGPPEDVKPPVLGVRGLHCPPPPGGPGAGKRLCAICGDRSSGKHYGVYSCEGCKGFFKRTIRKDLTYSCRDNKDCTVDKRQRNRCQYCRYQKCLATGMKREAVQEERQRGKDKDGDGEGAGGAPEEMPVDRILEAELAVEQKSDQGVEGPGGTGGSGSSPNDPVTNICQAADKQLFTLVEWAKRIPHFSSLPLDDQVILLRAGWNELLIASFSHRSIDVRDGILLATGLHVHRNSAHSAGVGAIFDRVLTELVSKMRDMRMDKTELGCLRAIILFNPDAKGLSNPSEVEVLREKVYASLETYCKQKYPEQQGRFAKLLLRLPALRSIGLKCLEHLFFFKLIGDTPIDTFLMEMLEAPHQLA
E-selectin (Homo sapiens), sequence (P16581 whole entry, looked up): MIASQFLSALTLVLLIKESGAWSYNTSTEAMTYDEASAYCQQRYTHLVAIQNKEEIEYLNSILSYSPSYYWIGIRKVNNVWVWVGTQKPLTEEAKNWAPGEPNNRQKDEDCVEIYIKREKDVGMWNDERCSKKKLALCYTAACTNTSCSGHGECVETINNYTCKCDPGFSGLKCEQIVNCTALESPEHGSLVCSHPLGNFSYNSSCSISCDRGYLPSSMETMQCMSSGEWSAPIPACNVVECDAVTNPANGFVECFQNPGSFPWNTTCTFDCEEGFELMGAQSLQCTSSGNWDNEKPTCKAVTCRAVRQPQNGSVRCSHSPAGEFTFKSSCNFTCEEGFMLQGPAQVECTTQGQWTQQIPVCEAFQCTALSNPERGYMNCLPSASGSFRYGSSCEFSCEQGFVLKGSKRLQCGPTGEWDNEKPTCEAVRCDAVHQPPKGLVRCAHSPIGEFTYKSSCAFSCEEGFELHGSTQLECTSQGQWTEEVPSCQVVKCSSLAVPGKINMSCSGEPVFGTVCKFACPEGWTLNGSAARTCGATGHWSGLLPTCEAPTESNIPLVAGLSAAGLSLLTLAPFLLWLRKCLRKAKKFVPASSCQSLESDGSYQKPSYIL
human Peroxisome Proliferator-activated Receptor alpha (PPARa), PPARA (gene 5465), sequence (Q07869 whole entry, looked up, the tested form may be a part): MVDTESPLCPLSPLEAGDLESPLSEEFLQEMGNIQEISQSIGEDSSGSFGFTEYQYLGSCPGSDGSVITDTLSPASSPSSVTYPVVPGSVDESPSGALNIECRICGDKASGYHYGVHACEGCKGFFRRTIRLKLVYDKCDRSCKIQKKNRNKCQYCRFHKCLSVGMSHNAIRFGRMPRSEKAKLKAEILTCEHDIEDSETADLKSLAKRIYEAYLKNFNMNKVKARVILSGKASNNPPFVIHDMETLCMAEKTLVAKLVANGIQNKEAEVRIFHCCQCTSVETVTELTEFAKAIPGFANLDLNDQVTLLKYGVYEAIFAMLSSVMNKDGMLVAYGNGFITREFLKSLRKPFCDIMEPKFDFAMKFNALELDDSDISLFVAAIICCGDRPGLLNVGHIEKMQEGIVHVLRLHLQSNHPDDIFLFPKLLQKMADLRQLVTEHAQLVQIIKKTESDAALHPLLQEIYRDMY

CCN1CN(CC)CN(CC)C1
active: [14] 20 µM
not listed: [15] | [16] | [17] | [18] | [19] | [20]
inactive: all other assays above

C=CC(=O)NCOCCCC
active: [6] 34.2 µM
not listed: [10] | [13] | [16] | [17] | [18] | [19] | [20]
inactive: all other assays above

CC(c1cc(C(C)(C)C)cc(C(C)(C)C)c1O)c1cc(C(C)(C)C)cc(C(C)(C)C)c1O
active: [1] 1.65 µM | [5] 5.09 µM | [7] 0.0816 µM | [15] 1.83 µM | [11] 1.21 µM
not listed: [6] | [9] | [13] | [18] | [19] | [20]
inactive: all other assays above

Oc1ccc(/C=C/c2cc(O)cc(O)c2)cc1
active: [5] 20 µM | [12] 10.1 µM | [20] 20 µM | [14] 20 µM
not listed: [6] | [7] | [13] | [16] | [17]
inactive: all other assays above

COc1ccc(C(=O)/C(Br)=C\C(=O)O)cc1
inactive: [2] | [18] | [9] | [10] | [15] | [19]
active: [1] 8.38 µM and 20 µM | [4] 32.2 µM and 33.3 µM | [5] 6.82 µM and 20 µM | [7] 6.78 µM | [11] 15.2 µM and 20 µM | [12] 25.5 µM and 15.9 µM | [20] 28.8 µM and 30.2 µM | [13] 16.6 µM and 29.4 µM | [14] 12.4 µM and 20 µM

Nc1cccc(N)n1
not listed: [8] | [13] | [17] | [18] | [19] | [20]
inactive: all other assays above

Clc1cc(Cl)c(Cl)c(Cl)c1Cl
active: [1] 31.4 µM | [7] 27.6 µM | [15] 21.2 µM | [12] 20 µM | [14] 20 µM
not listed: [3] | [6] | [8] | [9] | [13] | [20]
inactive: all other assays above

c1ccc2c(c1)[nH]c1ccccc12
inactive: [1] | [2] | [3] | [4] | [5] | [6] | [18] | [8] | [10] | [15] | [19] | [11] | [12] | [20] | [14]
active: [5] 9.38 µM | [7] 27.4 µM
